# Measurements: PubChem BioAssay (NCATS)
# Records with an inconclusive call do not appear. Entries that show only a call come without a potency. The source holds several records for some structures; these can differ, active in one and inactive in another. Active and inactive are the calls of the source. Unless noted, calls come from the whole dose curve; as a rule, active = well fitted curve in the direction sought with a large enough effect; inconclusive = small, poorly fitted or top-dose-only effect, or another doubt; inactive = no such curve, though single readings can be large; an effect the other way counts as inactive or inconclusive.
# Legend:
# [1] = qHTS for inhibitors of adenylyl cyclases using a fission yeast platform: a pilot screen against the NCATS LOPAC library (AID 1347410)
# Method in brief: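 S. pombe CHP2027 (AC9-GNAS-PDE4D2) carrying PKA-repressed fbp1-GFP, incubated 18 h at 30C in EMM with LOPAC compounds at up to 57 uM. GFP gain-of-signal read by laser scanning cytometry; DMSO negative control.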
# [2] = Validation qHTS assay for inhibitors of Activation Induced Cytidine Deaminase (AID): UDG Counterscreen signal (AID 1347427)
# Method in brief: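 Counterscreen read of UDG activity (2 U/mL, 4/3x) in the FRET deamination format with AID (1 uM, 4/3x), DJC20/DJC23 substrates (250 nM, 4x), 4 h at room temperature. NaOH stop, fluorescence at 560 ex/665 em.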
# [3] = Primary qHTS for inhibitors of La Crosse Virus (LACV) - induced cell death in SH-SY5Y cells (AID 1508616);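 note: top concentration of the series differs between compounds; higher means more rescue of cells from virus-induced death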
# Method in brief: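 SH-SY5Y cells (6000/well) plated 24 h, then given compounds by pin transfer and LACV at 0.01 MOI for 6 days at 37C. Viability measured by ATPLite luminescence, normalized to infected DMSO and uninfected DMSO.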
# [4] = biological target: Calcium and integrin-binding protein 1 (Homo sapiens) (UniProt Q99828); test: Validation qHTS for Identification of Calcium Integrin Binding protein 1 (CIB1) Competitor (AID 1508618)
# Method in brief: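 Fluorescence polarization with 1 uM CIB1-GST and 100 nM FITC-alphaIIb peptide in HEPES pH 7.4, NaCl, 5 mM CaCl2, Tween20. Compounds at up to 114 uM final, preincubated with protein 15 min; read after 15 min more at RT.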
# [5] = Primary qHTS for small molecule stabilizers of the endoplasmic reticulum resident proteome: Secreted ER Calcium Modulated Protein (SERCaMP) assay (AID 1508630); note: potency is the fitted concentration of half-maximal effect
# Method in brief: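 GLuc-SERCaMP-expressing SH-SY5Y cells, pretreated 16 h with compound, are challenged with thapsigargin to empty ER calcium stores; after 4 h, coelenterazine is added directly to the medium and luminescence is imaged.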
# Papain (Carica papaya) = Papain (Carica papaya) (UniProt P00784); test: Primary qHTS assay for inhibitors of the protease papain (AID 1645873);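 note: papain turnover of Z-FR-AMC read as the AMC fluorescence gain over 10 min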; note: potency is the fitted concentration of half-maximal effect
# [6] = biological target: Calcium and integrin-binding protein 1 (Homo sapiens) (UniProt Q99828); test: Primary qHTS for Identification of Calcium Integrin Binding Protein 1 (CIB1) Competitor (AID 1508620);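 note: GST tagged CIB1 binding a fluorescein labelled alphaIIb integrin peptide tracer; top concentration of the series differs between compounds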
# Method in brief: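 CIB1-GST (1 uM final) and compound incubated 15 min at room temperature before adding FITC-alphaIIb peptide tracer (100 nM final). Competition for binding read by fluorescence polarization (ex 480, em 540) after another 15 min at room temperature.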
# [7] = biological target: Cytochrome P450 2C9 (Homo sapiens) (UniProt P11712); test: Cytochrome P450 family 2 subfamily C member 9 (CYP2C9) small molecule antagonists: luciferase biochemical (cell-free) qHTS assay (AID 1645842; active = well fitted curve in the direction sought with a large enough effect in the repeat runs; an effect the other way counts as inactive or inconclusive; note: potency is the fitted concentration of half-maximal effect; nearly all actives have a fitted effect of over 55% in size)
# Method in brief: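 Luminescence, after 20 min with luciferin detection reagent, reflected CYP2C9 turnover during a 1 h NADPH-driven reaction at 37C. Enzyme-substrate mix contained 0.4% bovine serum albumin and was preincubated with compound 10 min at room temperature.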
# [8] = Counterscreen qHTS for small molecule stabilizers of the endoplasmic reticulum resident proteome: GLuc-NoTag assay (AID 1508627);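 note: SH-SY5Y cells given compound then 100 nM thapsigargin to empty ER calcium; series mostly up to about 76 µM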
# Method in brief: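 Luminescence of Gaussia luciferase secreted into the medium (coelenterazine, 0.07x final, unlysed cells) was the read-out. Human SH-SY5Y neuroblastoma cells constitutively secreting untagged GLuc received compound for 19 h, then 100 nM thapsigargin for 4 h.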
# [9] = Cell Viability qHTS for small molecule stabilizers of the endoplasmic reticulum resident proteome (AID 1508629); conditions: cell viability counter-screen, 100 nM thapsigargin for final 4 h;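 note: human SH-SY5Y neuroblastoma cells carrying the GLuc-SERCaMP reporter; compound exposure about 46 h in total before the viability read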
# [10] = Confirmatory qHTS for small molecule stabilizers of the endoplasmic reticulum resident proteome: Secreted ER Calcium Modulated Protein (SERCaMP) assay (AID 1508628); note: series mostly up to about 76 µM; nearly all actives have a fitted effect of over 40% in size
# Method in brief: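 SH-SY5Y cells stably expressing GLuc-SERCaMP, treated 16 h with compound (primary 1.53, 7.67, 38.3 uM; confirmation 11 concentrations, up to 76.6 uM), then 100 nM thapsigargin for 4 h. Secreted Gaussia luciferase in medium read by coelenterazine luminescence.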
# [11] = biological target: Cytochrome P450 2D6 (Homo sapiens) (UniProt P10635); test: Cytochrome P450 family 2 subfamily D member 6 (CYP2D6) small molecule antagonists: luciferase biochemical (cell-free) qHTS assay (AID 1645840; active = well fitted curve in the direction sought with a large enough effect in the repeat runs; an effect the other way counts as inactive or inconclusive; note: potency is the fitted concentration of half-maximal effect; nearly all actives have a fitted effect of over 55% in size)
# Method in brief: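 P450-Glo luminescent screen: recombinant CYP2D6 enzyme–proluciferin substrate mix preincubated with compound 10 min at room temperature, then NADPH regeneration added for 1 h at room temperature. Detection reagent added for 20 min; luciferin light read as relative luminescence units.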
# [12] = biological target: Single-stranded DNA cytosine deaminase (Homo sapiens) (UniProt Q9GZX7); test: Validation qHTS assay for inhibitors of Activation Induced Cytidine Deaminase (AID): AID signal (AID 1347429)
# Method in brief: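 FRET deamination assay: 1 uM AID (4/3x stock) with UDG, compound up to 114 uM, then 250 nM DJC20/DJC23 substrate (4x stock) for 4 hr at room temperature. NaOH added, 30 min; fluorescence read 540/590 nm.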
# Sequence of Papain (Carica papaya) (P00784 whole entry, looked up): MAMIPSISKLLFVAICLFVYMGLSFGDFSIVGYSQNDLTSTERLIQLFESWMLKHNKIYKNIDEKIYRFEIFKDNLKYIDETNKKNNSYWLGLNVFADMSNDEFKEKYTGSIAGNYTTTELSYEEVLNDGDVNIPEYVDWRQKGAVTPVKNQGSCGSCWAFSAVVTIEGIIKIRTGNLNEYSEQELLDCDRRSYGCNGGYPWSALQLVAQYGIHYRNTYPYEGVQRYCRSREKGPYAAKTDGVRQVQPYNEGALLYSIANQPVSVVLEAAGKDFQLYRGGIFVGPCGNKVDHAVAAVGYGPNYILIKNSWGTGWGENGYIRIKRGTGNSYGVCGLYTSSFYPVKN
# Sequence of Cytochrome P450 2C9 (Homo sapiens) (P11712 whole entry, looked up): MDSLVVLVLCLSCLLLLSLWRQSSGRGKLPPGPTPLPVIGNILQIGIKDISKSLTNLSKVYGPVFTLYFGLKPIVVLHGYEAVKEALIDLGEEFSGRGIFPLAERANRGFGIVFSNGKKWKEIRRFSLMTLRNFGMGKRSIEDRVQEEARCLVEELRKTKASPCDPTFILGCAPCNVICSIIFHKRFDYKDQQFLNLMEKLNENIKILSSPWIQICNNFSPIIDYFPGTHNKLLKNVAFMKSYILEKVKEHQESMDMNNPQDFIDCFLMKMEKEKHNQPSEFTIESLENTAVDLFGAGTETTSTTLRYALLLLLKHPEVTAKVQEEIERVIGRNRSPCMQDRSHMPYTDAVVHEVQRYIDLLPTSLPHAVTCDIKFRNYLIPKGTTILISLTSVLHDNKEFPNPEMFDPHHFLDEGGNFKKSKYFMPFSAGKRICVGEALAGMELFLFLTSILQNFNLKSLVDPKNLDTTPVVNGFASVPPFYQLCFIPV
# Sequence of Cytochrome P450 2D6 (Homo sapiens) (P10635 whole entry, looked up): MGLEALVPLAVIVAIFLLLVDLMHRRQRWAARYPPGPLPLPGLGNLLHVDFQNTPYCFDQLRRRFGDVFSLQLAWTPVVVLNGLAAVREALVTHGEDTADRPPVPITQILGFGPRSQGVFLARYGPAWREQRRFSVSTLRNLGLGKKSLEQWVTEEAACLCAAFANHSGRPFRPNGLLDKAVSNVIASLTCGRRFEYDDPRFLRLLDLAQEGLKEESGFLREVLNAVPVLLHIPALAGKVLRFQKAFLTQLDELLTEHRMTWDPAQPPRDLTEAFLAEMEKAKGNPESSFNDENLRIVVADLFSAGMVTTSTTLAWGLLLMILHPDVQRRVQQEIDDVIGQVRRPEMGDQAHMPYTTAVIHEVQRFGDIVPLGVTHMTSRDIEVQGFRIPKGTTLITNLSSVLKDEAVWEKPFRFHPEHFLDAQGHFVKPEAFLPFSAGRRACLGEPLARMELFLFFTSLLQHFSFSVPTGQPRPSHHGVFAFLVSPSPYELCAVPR
# Sequence of Calcium and integrin-binding protein 1 (Homo sapiens) (Q99828 whole entry, looked up): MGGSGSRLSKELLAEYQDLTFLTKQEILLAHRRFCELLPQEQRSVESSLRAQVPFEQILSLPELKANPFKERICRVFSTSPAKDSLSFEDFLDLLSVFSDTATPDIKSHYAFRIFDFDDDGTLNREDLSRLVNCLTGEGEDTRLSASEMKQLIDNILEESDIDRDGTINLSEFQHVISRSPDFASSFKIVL
# Sequence of Single-stranded DNA cytosine deaminase (Homo sapiens) (Q9GZX7 whole entry, looked up): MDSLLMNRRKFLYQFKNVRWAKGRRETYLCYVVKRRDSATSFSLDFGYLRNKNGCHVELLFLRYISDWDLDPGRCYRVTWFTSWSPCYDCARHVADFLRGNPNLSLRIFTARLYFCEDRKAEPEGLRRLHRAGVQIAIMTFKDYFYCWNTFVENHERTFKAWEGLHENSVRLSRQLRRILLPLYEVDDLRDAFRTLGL
compound,measurement,setting,value
COc1cc2c(CCNC(C)=O)c[nH]c2cc1Cl,outcome,[1],inactive
same,Potency,[2],inactive
same,Potency,[3],inactive
same,outcome,[4],inactive
same,Potency,[5],inactive
same,Potency,Papain (Carica papaya),inactive
O=c1[nH]c2cc(C(F)(F)F)ccc2n1-c1cc(C(F)(F)F)ccc1O,outcome,[1],inactive
same,Potency,[2],inactive
same,Potency,[3],inactive
same,Potency,[5],inactive
same,Potency,Papain (Carica papaya),inactive
CN(C)CCC(c1ccc(Cl)cc1)c1ccccn1 (stereo not given),outcome,[1],inactive
same,Potency,[2],inactive
same,Potency,[3],inactive
same,Potency,[5],inactive
same,Potency,Papain (Carica papaya),inactive
O=[N+]([O-])c1ccc(CNc2nc(NCc3cccc(C(F)(F)F)c3)nc3nc[nH]c23)cc1,outcome,[1],inactive
same,outcome,[4],inactive
same,Potency,[6],inactive
same,Potency,[7],1.07 µM (active)
same,Potency,Papain (Carica papaya),inactive
CC[C@@H](C)[C@H]1O[C@]2(CC[C@H]1C)C[C@@H]1C[C@@H](CC=C(C)[C@@H](O[C@H]3C[C@H](OC)[C@@H](O[C@H]4C[C@H](OC)[C@@H](O)[C@H](C)O4)[C@H](C)O3)[C@@H](C)C=CC=C3CO[C@@H]4[C@H](O)C(C)=C[C@@H](C(=O)O1)[C@]34O)O2,outcome,[1],inactive
same,Potency,[2],inactive
same,Potency,[3],inactive
same,outcome,[4],inactive
same,Potency,[5],inactive
same,Potency,Papain (Carica papaya),inactive
Fc1ccc(C(OCCCc2cnc[nH]2)c2ccc(F)cc2)cc1,outcome,[1],inactive
same,Potency,[2],inactive
same,outcome,[4],inactive
same,Potency,[8],inactive
same,max response,[9],-7.37% (inactive)
same,Potency,[5],inactive
CN1CCc2ccccc2Cc2[nH]c3ccccc3c2CC1,outcome,[1],inactive
same,Potency,[2],inactive
same,Potency,[3],inactive
same,Potency,[5],inactive
same,Potency,Papain (Carica papaya),inactive
CCNc1nc2c(ncn2[C@H]2C[C@H](O)[C@@H](CO)O2)c(=O)[nH]1,outcome,[1],inactive
same,outcome,[4],inactive
same,Potency,[6],inactive
same,Potency,Papain (Carica papaya),inactive
CC1OC1P(=O)(O)O (stereo not given),outcome,[1],inactive
same,Potency,[2],inactive
same,Potency,[3],inactive
same,outcome,[4],inactive
same,Potency,Papain (Carica papaya),inactive
CNCC[C@H](Oc1ccc(C(F)(F)F)cc1)c1ccccc1,outcome,[1],inactive
same,Potency,[3],inactive
same,Potency,[10],inactive
same,Potency,[5],inactive
same,Potency,Papain (Carica papaya),inactive
C[N+]1(C)C2CC(OC(=O)[C@H](CO)c3ccccc3)CC1C1OC12 (stereo not given in full),outcome,[1],inactive
same,Potency,[3],inactive
same,outcome,[4],inactive
same,Potency,[8],inactive
same,Potency,[10],inactive
same,max response,[9],12% (inactive)
same,Potency,Papain (Carica papaya),1.12 µM (active) and inactive
S=C(S)OC1CC2CC1C1CCCC21 (stereo not given),outcome,[1],inactive
same,Potency,[2],inactive
same,Potency,[3],inactive
same,outcome,[4],inactive
same,Potency,[5],inactive
same,Potency,Papain (Carica papaya),inactive
NS(=O)(=O)c1ccc(-n2nc(C(F)(F)F)cc2-c2ccc(Cl)cc2)cc1,outcome,[1],inactive
same,outcome,[4],inactive
same,Potency,[6],inactive
same,Potency,[11],7.56 µM (active)
same,Potency,[7],10.7 µM (active)
same,Potency,Papain (Carica papaya),inactive
Nc1nc(SCc2ccc([N+](=O)[O-])cc2)c2ncn([C@@H]3O[C@H](CO)[C@@H](O)[C@H]3O)c2n1,outcome,[1],inactive
same,Potency,[2],inactive
same,Potency,[3],inactive
same,Potency,[5],inactive
same,Potency,Papain (Carica papaya),inactive
Fc1ccc2[nH]c(CN3CCN(c4ccccn4)CC3)cc2c1,outcome,[1],inactive
same,outcome,[4],inactive
same,Potency,[11],5.35 µM (active)
same,Potency,[7],6.74 µM (active)
same,Potency,Papain (Carica papaya),inactive
O=C1/C(=C/c2ccsc2)CC/C1=C\c1cccs1,outcome,[1],inactive
same,Potency,[2],inactive
same,Potency,[3],inactive
same,Potency,[5],inactive
C#C[C@]1(O)CC[C@H]2[C@@H]3CCC4=Cc5oncc5CC4(C)[C@H]3CCC21C (stereo not given in full),outcome,[1],inactive
same,Potency,[3],inactive
same,Potency,[5],inactive
same,Potency,Papain (Carica papaya),inactive
COC1=C(OC)C(=O)c2ccccc2C1=O,outcome,[1],inactive
same,Potency,[3],inactive
same,outcome,[4],inactive
same,Potency,Papain (Carica papaya),inactive
O=C1C(SCCO)=C(SCCO)C(=O)c2ccccc21,outcome,[1],inactive
same,Potency,[2],inactive
same,Potency,[5],25.1 µM (active)
same,Potency,Papain (Carica papaya),inactive
c1ccc(-c2ccccn2)nc1,outcome,[1],inactive
same,Potency,[2],inactive
same,Potency,[3],inactive
same,Potency,[5],inactive
same,Potency,Papain (Carica papaya),inactive
O=C(Nc1ccncc1)c1cc([N+](=O)[O-])ccc1Cl,outcome,[1],inactive
same,outcome,[4],inactive
same,Potency,[5],inactive
same,Potency,Papain (Carica papaya),inactive
OCC1O[C@H]([S-])[C@H](O)[C@@H](O)[C@@H]1O.[Au+] (stereo not given in full),outcome,[1],inactive
same,Potency,[2],inactive
same,Potency,[3],inactive
same,Potency,[5],inactive
CNC(=O)[C@H]1O[C@@H](n2cnc3c(NCc4ccc(N)cc4)ncnc32)[C@H](O)[C@@H]1O,outcome,[1],inactive
same,Potency,[2],inactive
same,Potency,[3],inactive
same,Potency,[5],inactive
same,Potency,Papain (Carica papaya),inactive
CCOC(=O)C1=C(C)NC(C)=C(C(=O)OCC)C1c1c(F)c(F)c(F)c(F)c1F,outcome,[1],inactive
same,Potency,[12],inactive
same,Potency,[3],inactive
same,Potency,[5],inactive
same,Potency,Papain (Carica papaya),25.1 µM (active)
CC(C)(C)c1ccc(S(=O)(=O)/C=C/C#N)cc1,outcome,[1],inactive
same,Potency,[2],inactive
same,Potency,[5],inactive
same,Potency,Papain (Carica papaya),inactive
CS(=O)(=O)c1ccc(-n2nc(C(F)(F)F)cc2-c2ccc(F)cc2)cc1,outcome,[1],inactive
same,outcome,[4],inactive
same,Potency,[11],9.52 µM (active)
same,Potency,[7],3.38 µM (active)
same,Potency,Papain (Carica papaya),inactive
COc1cc(C(O)CO)ccc1OS(=O)(=O)O (stereo not given),outcome,[1],inactive
same,Potency,[2],inactive
same,Potency,[3],inactive
same,outcome,[4],inactive
same,Potency,[5],inactive
same,Potency,Papain (Carica papaya),inactive
c1cnc2c(c1)ccc1cccnc12,outcome,[1],inactive
same,Potency,[2],inactive
same,outcome,[4],inactive
same,Potency,[5],inactive
same,Potency,Papain (Carica papaya),15.8 µM (active)
